Binding signal data for eight sequences are collected here from publication PMC7862700, “An all-to-all approach to the identification of sequence-specific readers for epigenetic DNA modifications on cytosine”.

Assay in all cases: DAPPL (digital affinity profiling via proximity ligation, sequencing); 10 mM Tris-HCl pH 7.5, 50 mM NaCl, 1 mM DTT, 4% glycerol, room temperature, 30 min; GST-TFs on glutathione beads, 16-mer random dsDNA library, 0.1% formaldehyde crosslink after washing; high values mean tight binding
Common to all, as to conditions: protein: recombinant; tags: N-terminal GST; dsDNA, one strand shown

In test [1] the target is T1, ERF (Homo sapiens, UniProt P50548 1-548).
T1 sequence: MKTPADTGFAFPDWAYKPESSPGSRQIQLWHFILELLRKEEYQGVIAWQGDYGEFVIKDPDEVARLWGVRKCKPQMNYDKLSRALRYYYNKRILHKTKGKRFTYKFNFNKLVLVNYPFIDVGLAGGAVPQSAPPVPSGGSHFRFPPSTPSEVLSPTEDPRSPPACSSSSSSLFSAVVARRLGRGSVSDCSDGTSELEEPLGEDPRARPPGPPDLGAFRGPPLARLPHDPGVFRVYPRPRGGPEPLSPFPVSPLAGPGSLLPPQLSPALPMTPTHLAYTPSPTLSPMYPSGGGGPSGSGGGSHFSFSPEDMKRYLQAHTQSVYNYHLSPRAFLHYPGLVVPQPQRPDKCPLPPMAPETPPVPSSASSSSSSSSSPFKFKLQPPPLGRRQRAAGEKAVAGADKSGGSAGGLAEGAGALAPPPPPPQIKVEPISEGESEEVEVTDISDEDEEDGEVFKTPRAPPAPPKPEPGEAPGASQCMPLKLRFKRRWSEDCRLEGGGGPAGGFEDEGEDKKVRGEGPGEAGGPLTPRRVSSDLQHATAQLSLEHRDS
In outline: (§1)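 The binding signal reported is, for every hexamer, its read frequency for a factor over its read frequency for the tag-only sample. Reads came from pools of yeast-expressed, GST-fused human transcription factors on glutathione beads, barcoded with DNA and mixed with that sample, which were incubated with 200 nmole of a random double-stranded 16-mer DNA library in Tris/NaCl/DTT/glycerol buffer at room temperature for 30 min. After washing, the pools were crosslinked with 0.1% formaldehyde, proximity-ligated with BsaI/T4 ligase for 1 h at 37 °C, PCR-amplified and sequenced on an Illumina NextSeq500.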

For test [2], the target named is T2, ETV3L (Homo sapiens, UniProt Q6ZN32 1-361).
T2 sequence: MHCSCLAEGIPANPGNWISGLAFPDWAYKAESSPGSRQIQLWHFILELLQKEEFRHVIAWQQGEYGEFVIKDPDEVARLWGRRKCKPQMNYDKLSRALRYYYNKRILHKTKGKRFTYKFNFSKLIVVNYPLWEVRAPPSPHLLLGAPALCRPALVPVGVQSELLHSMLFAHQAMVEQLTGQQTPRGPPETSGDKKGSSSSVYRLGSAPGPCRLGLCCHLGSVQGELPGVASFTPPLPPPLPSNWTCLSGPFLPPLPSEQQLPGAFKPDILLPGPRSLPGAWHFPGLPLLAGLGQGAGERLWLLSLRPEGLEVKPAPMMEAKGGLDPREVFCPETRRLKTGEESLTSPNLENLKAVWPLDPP
In outline: as §1

In test [3] the target is T3, ETS2 (Homo sapiens, UniProt P15036 1-469).
T3 sequence: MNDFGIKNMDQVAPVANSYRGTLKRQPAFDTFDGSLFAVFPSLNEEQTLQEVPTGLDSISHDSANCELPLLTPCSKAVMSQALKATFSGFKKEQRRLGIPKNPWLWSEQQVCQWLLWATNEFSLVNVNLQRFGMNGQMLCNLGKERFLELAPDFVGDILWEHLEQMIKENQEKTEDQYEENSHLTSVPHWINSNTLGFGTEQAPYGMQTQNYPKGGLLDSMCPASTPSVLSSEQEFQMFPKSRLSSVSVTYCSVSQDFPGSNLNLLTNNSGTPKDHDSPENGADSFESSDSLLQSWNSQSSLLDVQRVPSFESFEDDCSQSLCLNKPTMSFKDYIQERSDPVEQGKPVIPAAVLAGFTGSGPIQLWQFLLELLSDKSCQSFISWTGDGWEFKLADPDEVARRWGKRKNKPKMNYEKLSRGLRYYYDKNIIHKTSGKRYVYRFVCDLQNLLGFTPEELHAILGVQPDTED
The gist of the method: as §1

The target in test [4] is T4, SPDEF (Homo sapiens, UniProt O95238 1-335).
T4 sequence: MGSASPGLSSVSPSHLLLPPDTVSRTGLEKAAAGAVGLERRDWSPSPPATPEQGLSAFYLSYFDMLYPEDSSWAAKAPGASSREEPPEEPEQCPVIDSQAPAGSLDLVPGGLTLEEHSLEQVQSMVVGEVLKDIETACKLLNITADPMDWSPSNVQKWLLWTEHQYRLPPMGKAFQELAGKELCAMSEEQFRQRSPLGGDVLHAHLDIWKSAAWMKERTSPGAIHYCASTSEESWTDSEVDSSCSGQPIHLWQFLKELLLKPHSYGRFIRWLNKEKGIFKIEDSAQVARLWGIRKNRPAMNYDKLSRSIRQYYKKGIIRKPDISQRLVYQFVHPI
In outline:
as §1

Test [5] deals with T5, ETV7 (Homo sapiens, UniProt Q9Y603 1-341).
T5 sequence: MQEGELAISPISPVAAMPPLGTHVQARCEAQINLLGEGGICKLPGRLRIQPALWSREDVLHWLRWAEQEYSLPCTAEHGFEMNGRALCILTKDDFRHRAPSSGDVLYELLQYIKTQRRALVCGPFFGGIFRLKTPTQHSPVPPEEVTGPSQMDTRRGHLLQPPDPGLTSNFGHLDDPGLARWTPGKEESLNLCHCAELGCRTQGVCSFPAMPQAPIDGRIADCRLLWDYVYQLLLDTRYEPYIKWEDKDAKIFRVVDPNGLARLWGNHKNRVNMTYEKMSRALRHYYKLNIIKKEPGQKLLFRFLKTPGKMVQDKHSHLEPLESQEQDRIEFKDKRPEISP
In outline:
as §1

Test [6] addresses T6, ELF5 (Homo sapiens, UniProt Q9UKW6-2 1-255).
T6 sequence: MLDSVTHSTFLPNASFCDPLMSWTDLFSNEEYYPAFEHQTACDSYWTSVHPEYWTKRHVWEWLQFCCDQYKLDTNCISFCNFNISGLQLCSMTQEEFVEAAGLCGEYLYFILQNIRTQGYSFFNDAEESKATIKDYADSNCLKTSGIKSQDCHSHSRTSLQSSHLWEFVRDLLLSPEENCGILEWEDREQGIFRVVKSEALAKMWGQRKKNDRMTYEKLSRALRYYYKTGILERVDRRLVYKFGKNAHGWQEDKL
In outline:
as §1

Test [7] has as its target T7, ETV3 (Homo sapiens, UniProt P41162-2 1-143).
T7 sequence: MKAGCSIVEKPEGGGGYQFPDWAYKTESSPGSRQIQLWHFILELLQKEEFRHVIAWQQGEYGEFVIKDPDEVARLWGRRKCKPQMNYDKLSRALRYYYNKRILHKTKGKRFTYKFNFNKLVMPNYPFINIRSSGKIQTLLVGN
In outline:
as §1

Test [8] addresses ETV6 (Homo sapiens, UniProt P41212 1-452). In outline:
as §1

ETV6, sequence (P41212 whole entry): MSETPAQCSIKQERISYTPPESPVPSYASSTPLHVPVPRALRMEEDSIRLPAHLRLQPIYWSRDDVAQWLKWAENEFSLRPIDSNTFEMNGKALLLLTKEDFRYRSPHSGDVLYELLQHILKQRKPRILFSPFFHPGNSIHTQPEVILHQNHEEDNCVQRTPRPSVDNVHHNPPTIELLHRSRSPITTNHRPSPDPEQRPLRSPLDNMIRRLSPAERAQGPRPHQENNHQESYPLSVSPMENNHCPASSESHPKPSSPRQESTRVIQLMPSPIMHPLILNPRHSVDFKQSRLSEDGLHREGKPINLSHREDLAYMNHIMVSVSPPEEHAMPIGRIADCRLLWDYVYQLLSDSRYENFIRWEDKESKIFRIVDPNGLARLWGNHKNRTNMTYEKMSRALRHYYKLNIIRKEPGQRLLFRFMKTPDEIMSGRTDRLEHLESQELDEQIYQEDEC

As for TCTTTC, the binding signal in test [1] is 1.33 fold enrichment (6-mer frequency, TF over GST control); in test [2] it was 1.39 fold enrichment (6-mer frequency, TF over GST control); in test [3], 1.43 fold enrichment (6-mer frequency, TF over GST control); in test [4], 1.44 fold enrichment (6-mer frequency, TF over GST control); in test [5] it was 1.27 fold enrichment (6-mer frequency, TF over GST control); in test [6], 1.48 fold enrichment (6-mer frequency, TF over GST control). The binding signal is 1.44 fold enrichment (6-mer frequency, TF over GST control) in test [7] and 1.38 fold enrichment (6-mer frequency, TF over GST control) in test [8].
On to CTCTTC, for which the binding signal was 1.62 fold enrichment (6-mer frequency, TF over GST control) in test [1]; 1.89 fold enrichment (6-mer frequency, TF over GST control) in test [2]; 1.65 fold enrichment (6-mer frequency, TF over GST control) in test [3]; 1.59 fold enrichment (6-mer frequency, TF over GST control) in test [4]; 1.56 fold enrichment (6-mer frequency, TF over GST control) in test [5]; 2.07 fold enrichment (6-mer frequency, TF over GST control) in test [6]. For the same sequence, the binding signal was 1.75 fold enrichment (6-mer frequency, TF over GST control) in test [7] and 1.84 fold enrichment (6-mer frequency, TF over GST control) in test [8].
As to ATGCAA, the binding signal was 1.23 fold enrichment (6-mer frequency, TF over GST control) in test [1]; 1.26 fold enrichment (6-mer frequency, TF over GST control) in test [2]; 1.26 fold enrichment (6-mer frequency, TF over GST control) in test [3]; 1.3 fold enrichment (6-mer frequency, TF over GST control) in test [4]; 1.19 fold enrichment (6-mer frequency, TF over GST control) in test [5]; 1.26 fold enrichment (6-mer frequency, TF over GST control) in test [6]. For the same sequence, the binding signal in test [7] was 1.17 fold enrichment (6-mer frequency, TF over GST control); in test [8], 1.24 fold enrichment (6-mer frequency, TF over GST control).
As to AATGTT, the binding signal in test [1] was 1.61 fold enrichment (6-mer frequency, TF over GST control); in test [2], 1.56 fold enrichment (6-mer frequency, TF over GST control); in test [3], 1.56 fold enrichment (6-mer frequency, TF over GST control); in test [4] it was 1.44 fold enrichment (6-mer frequency, TF over GST control); in test [5], 1.68 fold enrichment (6-mer frequency, TF over GST control); in test [6], 1.62 fold enrichment (6-mer frequency, TF over GST control). The binding signal in test [7] was 1.61 fold enrichment (6-mer frequency, TF over GST control); in test [8], 1.63 fold enrichment (6-mer frequency, TF over GST control).
For the sequence CTCCGA, the binding signal in test [1] is 1.41 fold enrichment (6-mer frequency, TF over GST control); in test [2] it was 1.38 fold enrichment (6-mer frequency, TF over GST control); in test [3] it was 1.35 fold enrichment (6-mer frequency, TF over GST control); in test [4], 1.36 fold enrichment (6-mer frequency, TF over GST control); in test [5], 1.24 fold enrichment (6-mer frequency, TF over GST control); in test [6], 1.23 fold enrichment (6-mer frequency, TF over GST control). Also, the binding signal is 1.3 fold enrichment (6-mer frequency, TF over GST control) in test [7] and 1.33 fold enrichment (6-mer frequency, TF over GST control) in test [8].
Consider CCTAAG, for which the binding signal is 1.11 fold enrichment (6-mer frequency, TF over GST control) in test [1]; 1.12 fold enrichment (6-mer frequency, TF over GST control) in test [2]; 1.09 fold enrichment (6-mer frequency, TF over GST control) in test [3]; 1.08 fold enrichment (6-mer frequency, TF over GST control) in test [4]; 1.09 fold enrichment (6-mer frequency, TF over GST control) in test [5]; 1.11 fold enrichment (6-mer frequency, TF over GST control) in test [6]. Besides, the binding signal in test [7] was 1.06 fold enrichment (6-mer frequency, TF over GST control); in test [8], 1.11 fold enrichment (6-mer frequency, TF over GST control).
Turning to TTTGAA, the binding signal was 1.11 fold enrichment (6-mer frequency, TF over GST control) in test [1]; 1.19 fold enrichment (6-mer frequency, TF over GST control) in test [2]; 1.23 fold enrichment (6-mer frequency, TF over GST control) in test [3]; 1.15 fold enrichment (6-mer frequency, TF over GST control) in test [4]; 1.17 fold enrichment (6-mer frequency, TF over GST control) in test [5]; 1.1 fold enrichment (6-mer frequency, TF over GST control) in test [6]. Further, the binding signal was 1.22 fold enrichment (6-mer frequency, TF over GST control) in test [7] and 1.23 fold enrichment (6-mer frequency, TF over GST control) in test [8].
As to TTTAAA, the binding signal in test [1] is 1.31 fold enrichment (6-mer frequency, TF over GST control); in test [2], 1.35 fold enrichment (6-mer frequency, TF over GST control); in test [3] it was 1.26 fold enrichment (6-mer frequency, TF over GST control); in test [4], 1.16 fold enrichment (6-mer frequency, TF over GST control); in test [5], 1.36 fold enrichment (6-mer frequency, TF over GST control); in test [6] it was 1.19 fold enrichment (6-mer frequency, TF over GST control). Besides, the binding signal in test [7] is 1.22 fold enrichment (6-mer frequency, TF over GST control); in test [8], 1.27 fold enrichment (6-mer frequency, TF over GST control).
